# Sampled rows, rich in hits. Any-hit rate of the full collection: about 3.3%.
# Tau fibril FP: inhibitors of human tau fibril formation | K18 P301L tau heparin fibrillization, Alexa594 FP, 6 h | 280,000 compounds, 0.39% hits | AID 1468 | P10636 | Potency, µM (highest dose often 57.7 µM), for the others: at the highest dose activity, negative = inhibition, actives largely listed as inhibitors; note: nearly all actives have a fitted effect of over 55% in size
# Target sequence (P10636 561-689 P618L limits assumed): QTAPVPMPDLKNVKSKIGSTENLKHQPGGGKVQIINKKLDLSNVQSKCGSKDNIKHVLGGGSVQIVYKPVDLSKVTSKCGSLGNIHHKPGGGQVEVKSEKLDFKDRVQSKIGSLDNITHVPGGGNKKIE
#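 Human K18 P301L fragment (15 uM unlabeled plus 0.24 uM Alexa 594-labeled) in 100 mM sodium acetate pH 7 with compound, aggregation induced by 20 uM heparin for 6 hr at 37 C. ThT (30 uM) added for 1 hr, then Alexa 594 FP read.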
# Tau ThT inhib: inhibitors of human tau fibril formation, thioflavin T binding. P10636. recombinant tau K18 P301L, heparin-induced fibrillization, ThT fluorescence. Potency, µM (series often up to 57.4 µM), without a hit: at the highest dose activity, negative = inhibition, actives largely listed as inhibitors. 270,000 compounds, 2.1% hits; note: nearly all actives have a fitted effect of over 55% in size
#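 Aggregation was driven by heparin (20 uM final) acting on recombinant tau […] bearing P301L in 100 mM sodium acetate pH 7; fibrils were detected with Thioflavin T.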
# NPSR antag: blocks cAMP signaling of the human neuropeptide S receptor | Q6W5P4 | CHO-NPSR cells, cAMP TR-FRET, antagonist mode | Potency, µM (titrated, usually from 38.3 µM), for the others: at the highest dose activity change, negative = inhibition, actives largely listed as inhibitors | 220,000 compounds, 1% hits | AID 1461; note: nearly all actives have a fitted effect of over 50% in size
# Target sequence (Q6W5P4 whole entry, looked up): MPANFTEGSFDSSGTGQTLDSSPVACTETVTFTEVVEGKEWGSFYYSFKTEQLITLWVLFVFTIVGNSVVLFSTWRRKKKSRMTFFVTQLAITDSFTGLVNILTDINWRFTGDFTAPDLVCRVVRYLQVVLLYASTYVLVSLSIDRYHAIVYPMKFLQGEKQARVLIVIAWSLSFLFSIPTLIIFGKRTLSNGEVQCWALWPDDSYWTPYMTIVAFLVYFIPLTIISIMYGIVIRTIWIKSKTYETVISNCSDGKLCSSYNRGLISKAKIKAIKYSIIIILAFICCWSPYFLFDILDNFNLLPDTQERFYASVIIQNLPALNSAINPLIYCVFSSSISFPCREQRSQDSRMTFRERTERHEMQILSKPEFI
# Tau fluor cs: counter-screen for tau fibril formation inhibitors; tau K18 P301L Alexa594 fluorescence, heparin fibrillization; Potency, µM (doses to about 57.7 µM), without a hit: at the top dose activity change, negative = decrease; 280,000 compounds, 0.93% hits; AID 1463; note: nearly all actives have a fitted effect of over 55% in size
#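 Human tau K18 P301L (15 uM unlabeled, 0.24 uM Alexa 594-labeled) in 100 mM sodium acetate pH 7 with 20 uM heparin, 6 hr at 37 C. ThT 30 uM added, 1 hr ambient; Alexa 594 FP and total fluorescence read at 555/632 nm.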
# Luc counter: Kinase-Glo luciferase inhibition (counter-screen); Kinase-Glo luciferase, ATP luminescence, 8 min; Potency, µM (highest dose often 38.3 µM), without a hit: top-dose activity change, negative = inhibition, hits mostly inhibitors; 200,000 compounds, 0.28% hits; AID 1379; note: nearly all actives have a fitted effect of over 60% in size
#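 Compounds were added to a substrate mix at pH 7.2 (50 mM imidazole, 10 uM ATP, within the enzyme's linear range), followed by Kinase-Glo detection reagent; luminescence was measured after 8 minutes at ambient temperature.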
# Starred values were filed as active, the others as inactive; ? = inconclusive; / = no result given; [ ] = dose if it differs, or a comment. Calls come from the whole dose curve; as a rule, active = well fitted curve in the direction sought with a large enough effect; inconclusive = small, poorly fitted or top-dose-only effect, or another doubt; inactive = no such curve, though single readings can be large; an effect the other way counts as inactive or inconclusive. % is set by controls: 0 for no effect and ±100 for the full control effect; potency is the fitted concentration of half-maximal effect.
SMILES,Tau fibril FP,Tau ThT inhib,NPSR antag,Tau fluor cs,Luc counter
CN1/C(=C\C(=O)Nc2ccc(Br)cc2)C(C)(C)c2ccccc21,4%,?,0%,7.1µM*[quencher],0%
COc1ncnc2sc(-c3ccccc3)cc12,-8%,-7%,8%[46.1 µM],-1%,10µM*
c1ccc(-c2nc3ccccc3s2)nc1,-2%,5%,-9%[46.1 µM],2%,?
COc1ccc(NC(=O)N2CCN(c3ccc([N+](=O)[O-])cc3)CC2)cc1,5%[2.34 µM],-1%,-14%,-8%,-1%
O=[N+]([O-])c1ccc(-c2ccc(/C=N/c3c(-c4ccco4)nc4ccccn34)o2)cc1,0%,2.8µM*,?,?,-8%
Cc1cc(/C=N/n2c(COc3ccccc3)nc3ccccc3c2=O)c(O)c([N+](=O)[O-])c1,14%,11µM*,-22%,?,-5%
CCOC(=O)C1=C(CN2CCN(c3ccc(OC)cc3)CC2)NC(=O)NC1c1ccc(OC)cc1 (stereo unspecified),2%,-15%,/,-14%,/
Cc1c(Cc2ccccc2)sc(/N=C/c2c(O)ccc3ccccc23)c1C(N)=O,?,28µM*,-2%,32µM*[quencher],0%
CCC(C)NC(=O)c1cnn(-c2cccc(F)c2)c1-n1cccc1 (stereo unspecified),-4%,-3%,/,-9%,/
O=C1CC(Nc2ccc(N3CCOCC3)cc2)C(=O)N1c1ccccc1F (stereo unspecified),-5%,14µM*,-21%[46.1 µM],-27%,-2%
FC(F)(F)c1cccc(NC(=S)Nc2ccc(Cl)c(Cl)c2)c1,22µM*,?,?,18µM*[quencher],/
CCOC(=O)c1cccc(NC(=O)C2CCCN(c3nnc(C)c4c(C)n(-c5ccccc5)nc34)C2)c1 (stereo unspecified),5%,10%,/,4%,/
COc1cc(C2Nc3cccc4cccc(c34)N2)ccc1OC(C)=O,-2%,?,-12%[46.1 µM],?,-2%
COc1ccc(NCc2nc3ccccc3n2CCOc2ccccc2C)cc1,11%,?,/,?,/
Cc1ccc2c(c1)c1c(c(=O)n(-c3ccccc3C)c(=O)n1CC(=O)NCc1ccccc1)n2C,-2%,4%,/,-14%,/
FC(F)(F)c1cccc(NC(=S)NC(c2ccccc2)c2ccccc2)c1,-18%,-5%,-39%,?,1%
CC1=C(C)C(=O)C(CCCCC#CCCCC#CCO)=C(C)C1=O,?,20µM*,?,?,-2%
Cc1ccc(-n2c(=O)c3oc4ccccc4c3n(Cc3cccc(F)c3)c2=O)cc1C,1%,-1%,/,0%,/
FC(F)(F)c1cccc(NC(=S)N(CCCN2CCCC2)Cc2cccn2Cc2ccc(Cl)cc2)c1,-14%,?,10µM*,?,1%
O=C1N=c2ccccc2=C1c1sc(Nc2ccc(O)cc2)nc1O,5%,2.2µM*,2%,14µM*[quencher],-5%
O=S(=O)(c1ccccc1)c1ncc(C(F)(F)F)cc1Cl,-8%,?,-29%,-1%,6%
C=CCN(c1ccccc1OC)S(=O)(=O)c1cccc(C(=O)OCC(=O)c2c[nH]c3ccccc23)c1,16µM*,5%,-23%,?,0%
COCc1cc(C)nc2c1C(=O)NC(c1ccc(C)cc1)N2Cc1ccccc1 (stereo unspecified),-2%,4%,/,12%,/
CCCCC1=CC2=C(c3ccco3)C(=O)C(C)(OC(=O)c3ccc(OC)cc3)C(=O)C2=CN1c1ccccc1 (stereo unspecified),0%[11.6 µM],?,-8%,-4%[11.6 µM],1%[7.66 µM]
CS(=O)(=O)N1CCc2cc(C(=O)Nc3ccc(C(F)(F)F)cc3)ccc21,?,4%,/,-16%,/
SMILES,Tau fibril FP,Tau ThT inhib,NPSR antag,Tau fluor cs,Luc counter
O=C(Nc1ccc(Cl)c(Cl)c1)Nc1ccc(N2CCCC2)c(S(=O)(=O)Nc2ccccc2Cl)c1,-9%,?,-58%,4µM*[quencher],-1%
O=S(=O)(c1ccc(NC(=S)N/N=C/c2ccc(Oc3ccccc3)cc2)cc1)N1CCOCC1,1%,4%,21%,-10%,-2%
Cc1ccc(C(=O)CSc2nc(-c3ccccc3)nc3c2CCCC3)cc1C,?,-3%,/,-14%,/
COc1ccc(C(=O)Nc2ccc3nc4c(c(Nc5ccc(OC)c(OC)c5)c3c2)CCCC4)c(OC)c1,0%,?,/,-20%,/
Cc1ccc2c(=O)cc(C(=O)Nc3ccc(S(=O)(=O)Nc4onc(C)c4C)cc3)oc2c1C,-5%,-18%,/,-23%,/
CC(C)=NNc1nc(-c2ccc(N3C(=O)CCC3=O)cc2)cs1,?,18µM*,14%,?,/
Nc1ccc(N2CCCCC2)c2nonc12,?,8.9µM*,19%,?,-7%
O=c1oc(-c2ccc([N+](=O)[O-])cc2)nc2ccc(O)cc12,-6%,13µM*,-20%,?,-16%
COc1ccc(OC)c(S(=O)(=O)NCCc2sc(C)nc2C)c1,-5%,-3%,/,-7%,/
CCOC(=O)Cc1nnc(NC(=O)CSc2nnc3c4ccccc4n(C)c3n2)s1,-4%,?,3%[46.1 µM],-13%,/
CC(C)(C)NC(=O)[C@H]1CN(Cc2cccnc2)CCN1C[C@@H](O)C[C@@H](Cc1ccccc1)C(=O)N[C@H]1c2ccccc2C[C@H]1O,2%,-7%,/,-23%,3%[39.9 µM]
O=C(Nc1ccc(F)cc1)Nc1csc2ccccc12,2%,/,-36%,8.9µM*[quencher],/
CC1CC=C2C(C#N)=C(N)C(C#N)(C#N)C(c3cccs3)C2C1 (stereo unspecified),?,?,-17%[46.1 µM],-15%,1%
CC(C)C(=O)Nc1cccc(C(=O)Nc2nnc(C(F)(F)F)s2)c1,-5%,-1%,/,-1%,/
Cn1nc(-c2ccc(Cl)cc2)c2cc(C(=O)NCCCN3CCCC3)sc21,-11%,7%,10µM*,?,-2%
COc1ccc(Br)cc1/C=N/Nc1cccc(C(=O)O)c1,0%,?,9%,-25%,-1%
Cc1ccc2nc(N3C(=O)C(O)=C(C(=O)c4ccco4)C3c3cccs3)sc2c1 (stereo unspecified),-14%,?,7.9µM*,-16%,0%
O=C(N/N=C/c1ccc(O)cc1)c1[nH]c2ccc(Br)cc2c1-c1ccccc1,?,-15%,7%,13µM*[quencher],0%
COc1ccc(/C=c2\sc3nc(-c4ccccc4)c(-c4ccccc4)n3c2=O)cc1OC,?,?,-8%[46.1 µM],-26%,-5%
CCCc1ccc(Oc2c(-c3ccc(O)c(C)c3O)n[nH]c2C)cc1,?,28µM*,?,13µM*[quencher],3%
COc1ccc(-c2nc(CCNC(=O)Cc3ccc(F)cc3)cs2)cc1,-1%,-4%,/,-8%,/
NS(=O)(=O)c1ccc(S(=O)(=O)N2CCCC2)cc1,14%,-7%,-1%[46.1 µM],1%,5%
O=C(Nc1ccc2snnc2c1)Nc1cccc2ccccc12,25µM*,0%,?,7.9µM*[quencher],1%
O=[N+]([O-])c1cc(C(F)(F)F)cc([N+](=O)[O-])c1NN=C1CCCCC1,?,13µM*,2%[46.1 µM],?,3%

# Assay outcomes (PubChem BioAssay)
